Inconclusive results are not listed. Activity calls are given as the source filed them. Unless noted, the call rests on the fitted dose curve; in most records, active means well fitted curve in the direction sought with a large enough effect; inconclusive means small, poorly fitted or top-dose-only effect, or another doubt; inactive means no such curve, though single readings can be large; an effect the other way counts as inactive or inconclusive.

In assay [1] the target is N-terminal Xaa-Pro-Lys N-methyltransferase 1 (Homo sapiens) (UniProt Q9BV86). The assay is described as follows: Confirmatory qHTS for Inhibitors of N-terminal methyltransferase 1 (NTMT1): MTaseGlo Assay (AID 1645874). Further: nearly all actives have a fitted effect of over 65% in size. Further: potency means the concentration at half of the fitted maximal effect.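 On activity change, negative = inhibition: luminescence from SAH made as NTMT1 methylates SPKRIA peptide using SAM; 0% = DMSO control and -100% = no-enzyme control.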 In a few lines:
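MTase-Glo luminescence measured SAH formed by 125 nM NTMT1 from 100 uM SAM and 1 uM SPKRIA peptide over 30 min at room temperature, following 15 min compound preincubation. Percent inhibition against no-enzyme and DMSO controls gave 4-parameter Hill fits.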
On the technique in general: qHTS replaces the single test concentration by a dilution series.

Assay [2] can be described thus: Primary qHTS for inhibitors of nuclear receptor binding SET domain protein 2 (NSD2) in an isogenic RCH-ACV NSD2 p.E1099K mutant (9B) (AID 1645876). Further: potency means the concentration at half of the fitted maximal effect; nearly all actives have a fitted effect of over 70% in size.
Assay [3] in a line: Primary qHTS for inhibitors of nuclear receptor binding SET domain protein 2 (NSD2) in an RCH-ACV wild type WT cells (2C) (AID 1645877). Further: potency means the concentration at half of the fitted maximal effect; nearly all actives have a fitted effect of over 70% in size.
In assay [4] the target is Phospholipid hydroperoxide glutathione peroxidase GPX4 (Homo sapiens) (UniProt P36969). The assay is described as follows: Primary qHTS Assay for Inhibitors of Recombinant Selenoprotein Glutathione Peroxidase 4 (GPX4) (AID 1845192). Further: on the % scale 0 is the no-effect control and ±100 the full control effect; nearly all actives have a fitted effect of over 65% in size. The method in brief: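 NADPH consumption followed by fluorescence at 340/450 nm, t=0 and after 15 min at room temperature. Reaction started with cumene hydroperoxide (0.5 mM final) after 30 min compound–GPX4 preincubation; final 200 nM GPX4, 100 nM GR, 1 mM GSH, 0.5 mM NADPH.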
Sequence of Phospholipid hydroperoxide glutathione peroxidase GPX4 (Homo sapiens) (P36969 whole entry, looked up): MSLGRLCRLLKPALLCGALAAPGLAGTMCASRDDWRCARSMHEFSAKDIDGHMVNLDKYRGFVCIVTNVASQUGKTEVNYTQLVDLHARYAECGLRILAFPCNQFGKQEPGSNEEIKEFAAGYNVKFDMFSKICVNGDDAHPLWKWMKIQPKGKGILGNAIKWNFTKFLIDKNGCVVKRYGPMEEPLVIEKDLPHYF

A short description of assay [5]: qHTS drug screen for cell cycle checkpoint inhibitors in PARPi-resistant BRCA-mutant ovarian cancer cell lines. (AID 1963452; calls by dose curve; further: potency means the concentration at half of the fitted maximal effect). The note with it: PEO1/OlaR viability, CellTiter-Glo luminescence, 96 h; for Z-AUC: stronger effect = lower value. The method in brief: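 PEO1, PEO4 and PEO1/OlaR ovarian cancer cells, 600 per well, exposed 96 h at 37C to a dilution series. Viability read by CellTiter-Glo luminescence, normalized to DMSO and empty wells; activity summarized as Z-AUC.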

Assay [6] has as its target Glutathione peroxidase 1 (Homo sapiens) (UniProt P07203). The assay can be described thus: Primary qHTS Assay for Inhibitors of Recombinant Selenoprotein Glutathione Peroxidase 1 (GPX1) (AID 1845191). Further: nearly all actives have a fitted effect of over 65% in size. The method in brief: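 NADPH consumption tracked by fluorescence at 340/450 nm between t=0 and t=15 min, room temperature. Final mix: 10 nM GPX1, 100 nM glutathione reductase, 1 mM GSH, 0.5 mM NADPH, 0.5 mM cumene hydroperoxide, 0.01% BSA; 30 min compound–enzyme preincubation.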

Assay [7] in a line: qHTS for Inhibitors of Ubiquitin-specific Protease USP2a Using CHOP2 as the Reporter: K633 Counterscreen (AID 652168). Further: % of control where 0% means no effect. In a few lines: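 Detection-system control: fluorescence of K48-linked DiUb-4IQF substrate (100 nM as added) tracked over time, Ex 525/Em 598, with pinned compounds and no enzyme, in pH 8 Tris buffer containing beta-mercaptoethanol and 0.05% Chaps.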
In assay [8] the target is Ubiquitin carboxyl-terminal hydrolase 2 (Homo sapiens) (UniProt O75604). The assay is described as follows: qHTS for Inhibitors of Ubiquitin-specific Protease USP2a Using CHOP2 as the Reporter: K484 Substrate (AID 652173).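 Further: cleavage of internally quenched K48 di-ubiquitin substrate measured as rising fluorescence over time; potency means the concentration at half of the fitted maximal effect; nearly all actives have a fitted effect of over 70% in size.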 The following applies: USP2 cleavage of DiUb K48 IQF substrate, fluorescence. In a few lines: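 Kinetic fluorescence (Ex 525/Em 598) tracked cleavage of an internally quenched K48 di-ubiquitin substrate, added as a 100 nM solution. The enzyme was added as a 5 nM USP2 solution before compound pinning, with no-enzyme controls. Buffer: Tris pH 8, beta-mercaptoethanol, CHAPS.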
Sequence of Ubiquitin carboxyl-terminal hydrolase 2 (Homo sapiens) (O75604 whole entry, looked up): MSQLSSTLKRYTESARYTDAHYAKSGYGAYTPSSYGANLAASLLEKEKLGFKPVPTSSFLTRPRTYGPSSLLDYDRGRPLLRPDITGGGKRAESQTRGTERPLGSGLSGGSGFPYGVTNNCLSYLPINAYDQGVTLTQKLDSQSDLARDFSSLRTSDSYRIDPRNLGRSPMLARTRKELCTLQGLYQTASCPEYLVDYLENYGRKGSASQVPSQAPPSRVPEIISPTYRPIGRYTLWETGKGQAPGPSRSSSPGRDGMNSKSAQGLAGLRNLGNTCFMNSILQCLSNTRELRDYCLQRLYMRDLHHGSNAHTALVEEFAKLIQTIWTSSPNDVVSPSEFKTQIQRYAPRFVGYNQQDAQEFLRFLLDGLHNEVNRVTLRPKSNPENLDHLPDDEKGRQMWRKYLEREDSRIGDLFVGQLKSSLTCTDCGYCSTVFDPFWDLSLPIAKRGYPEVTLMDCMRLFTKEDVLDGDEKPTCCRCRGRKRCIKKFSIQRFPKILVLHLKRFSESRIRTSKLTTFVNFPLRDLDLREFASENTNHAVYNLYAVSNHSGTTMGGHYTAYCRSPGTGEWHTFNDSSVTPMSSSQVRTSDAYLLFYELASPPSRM

Assay [9] has as its target Rap guanine nucleotide exchange factor 3 (Homo sapiens) (UniProt O95398). The assay can be described thus: Confirmatory qHTS for agonist of cAMP-regulated guanine nucleotide exchange factor 3 (EPAC1) (AID 1645881).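 Further: EPAC1 catalysed release of BODIPY-GDP from Rap1B seen as fluorescence loss; 100% = effect of cAMP agonist control; nearly all actives have a fitted effect of over 75% in size.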
Assay [10] addresses Rap guanine nucleotide exchange factor 4 (Homo sapiens) (UniProt Q8WZA2). The assay can be described thus: Confirmatory qHTS for agonist of cAMP-regulated guanine nucleotide exchange factor 4 (EPAC2) (AID 1645884).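 Further: nucleotide exchange releases bodipy-GDP from Rap1 and this lowers its fluorescence; on the % scale 0 is the no-effect control and ±100 the full control effect; nearly all actives have a fitted effect of over 65% in size.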
The target is the same in assay [11]. The assay can be described thus: Confirmatory qHTS for antagonist of cAMP-regulated guanine nucleotide exchange factor 4 (EPAC2) (AID 1645885). Further: on the % scale 0 is the no-effect control and ±100 the full control effect; nearly all actives have a fitted effect of over 25% in size.
Assay [12] has as its target Rap guanine nucleotide exchange factor 3 (Homo sapiens) (UniProt O95398). The assay is described as follows: Counterscreen qHTS for antagonist of cAMP-regulated guanine nucleotide exchange factor 3 (EPAC1) (AID 1645888).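 Further: fluorescence loss as bound BODIPY-GDP is released from Rap1B; % of control where 0% means no effect.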 In a few lines: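 Rap1B-BODIPY-GDP 250 nM + GDP 50 uM; cpds 7-pt, final 9.74 nM–152 uM (activator mode) or from 7.32 nM upwards (inhibitor mode); RT; FI 480/540 nm at 5 and 30 min, then ± cAMP, reread.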

The target of assay [13] is Catechol O-methyltransferase (Homo sapiens) (UniProt P21964). The assay can be described thus: Confirmatory Screen for Target Class Profiling of Small Molecule Inhibitors of Methyltransferases (AID 1745852; calls by dose curve; on activity change, negative = inhibition: on the % scale 0 is the no-effect control and ±100 the full control effect). The following applies: MTase-Glo luminescence, SAH detection, recombinant enzyme; measured here: COMT max response; stronger effect = lower value.
Sequence of Catechol O-methyltransferase (Homo sapiens) (P21964 whole entry, looked up): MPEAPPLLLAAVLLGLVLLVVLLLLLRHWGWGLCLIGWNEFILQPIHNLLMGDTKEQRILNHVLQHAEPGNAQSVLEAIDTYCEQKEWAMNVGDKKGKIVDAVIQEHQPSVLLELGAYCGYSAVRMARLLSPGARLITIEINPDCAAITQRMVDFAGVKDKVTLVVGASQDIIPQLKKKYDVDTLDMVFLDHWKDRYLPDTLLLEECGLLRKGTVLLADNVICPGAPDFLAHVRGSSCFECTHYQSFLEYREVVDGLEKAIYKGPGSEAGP
The target of assay [14] is Guanidinoacetate N-methyltransferase (Homo sapiens) (UniProt Q14353). Described as above. The note with it: MTase-Glo luminescence, SAH detection, recombinant enzyme; activity change, negative = inhibition: at 57.3 µM (top of the series) unless noted.
Assay [15] addresses Nicotinamide N-methyltransferase (Homo sapiens) (UniProt P40261). Described as above. The following applies: MTase-Glo luminescence, SAH detection, recombinant enzyme; measured here: NNMT max response; stronger effect = lower value.
Assay [16] addresses Phenylethanolamine N-methyltransferase (Homo sapiens) (UniProt P11086). The assay is described as above. The note with it: MTase-Glo luminescence, SAH detection, recombinant enzyme; measured here: PNMT max response; stronger effect = lower value.

Sequence of N-terminal Xaa-Pro-Lys N-methyltransferase 1 (Homo sapiens) (Q9BV86 whole entry, looked up): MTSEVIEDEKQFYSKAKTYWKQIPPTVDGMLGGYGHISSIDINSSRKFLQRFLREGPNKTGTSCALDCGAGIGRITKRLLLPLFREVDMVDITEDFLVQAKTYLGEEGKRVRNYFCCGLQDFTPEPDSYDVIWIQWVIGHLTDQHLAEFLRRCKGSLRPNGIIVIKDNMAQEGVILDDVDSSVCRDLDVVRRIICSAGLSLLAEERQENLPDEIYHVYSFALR
Sequence of Rap guanine nucleotide exchange factor 4 (Homo sapiens) (Q8WZA2 whole entry, looked up): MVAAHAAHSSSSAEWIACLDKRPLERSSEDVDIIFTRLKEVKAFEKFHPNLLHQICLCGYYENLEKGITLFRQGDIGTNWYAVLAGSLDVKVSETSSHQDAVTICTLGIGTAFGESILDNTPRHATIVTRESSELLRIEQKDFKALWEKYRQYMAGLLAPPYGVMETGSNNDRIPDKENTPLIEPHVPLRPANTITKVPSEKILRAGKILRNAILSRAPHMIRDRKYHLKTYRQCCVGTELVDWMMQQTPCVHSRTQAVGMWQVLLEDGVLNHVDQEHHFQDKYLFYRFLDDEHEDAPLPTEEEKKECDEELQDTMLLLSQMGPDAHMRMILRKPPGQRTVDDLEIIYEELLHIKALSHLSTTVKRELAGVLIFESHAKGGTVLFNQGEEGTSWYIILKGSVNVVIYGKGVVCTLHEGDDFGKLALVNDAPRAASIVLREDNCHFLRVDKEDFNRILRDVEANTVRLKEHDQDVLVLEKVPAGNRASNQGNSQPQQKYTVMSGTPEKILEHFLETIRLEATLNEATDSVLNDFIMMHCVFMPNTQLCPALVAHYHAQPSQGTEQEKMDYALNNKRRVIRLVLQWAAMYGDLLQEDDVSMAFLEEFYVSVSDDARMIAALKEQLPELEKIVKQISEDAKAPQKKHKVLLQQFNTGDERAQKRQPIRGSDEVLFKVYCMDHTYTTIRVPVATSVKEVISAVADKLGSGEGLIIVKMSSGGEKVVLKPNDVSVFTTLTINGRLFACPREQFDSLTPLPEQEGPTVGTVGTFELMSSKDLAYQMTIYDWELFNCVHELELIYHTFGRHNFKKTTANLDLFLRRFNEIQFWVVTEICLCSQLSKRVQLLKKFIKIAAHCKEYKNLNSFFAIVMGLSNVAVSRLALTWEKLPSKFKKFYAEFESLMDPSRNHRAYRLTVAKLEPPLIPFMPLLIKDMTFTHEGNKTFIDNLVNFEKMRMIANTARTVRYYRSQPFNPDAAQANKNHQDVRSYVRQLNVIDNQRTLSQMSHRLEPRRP
Sequence of Phenylethanolamine N-methyltransferase (Homo sapiens) (P11086 whole entry, looked up): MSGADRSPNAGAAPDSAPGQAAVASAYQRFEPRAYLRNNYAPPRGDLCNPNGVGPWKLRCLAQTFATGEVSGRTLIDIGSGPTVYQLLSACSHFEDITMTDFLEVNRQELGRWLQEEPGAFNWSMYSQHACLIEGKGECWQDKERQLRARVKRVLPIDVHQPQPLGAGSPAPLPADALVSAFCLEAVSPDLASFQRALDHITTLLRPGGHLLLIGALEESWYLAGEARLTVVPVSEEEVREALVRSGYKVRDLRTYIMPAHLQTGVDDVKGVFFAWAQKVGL
Sequence of Glutathione peroxidase 1 (Homo sapiens) (P07203 whole entry, looked up): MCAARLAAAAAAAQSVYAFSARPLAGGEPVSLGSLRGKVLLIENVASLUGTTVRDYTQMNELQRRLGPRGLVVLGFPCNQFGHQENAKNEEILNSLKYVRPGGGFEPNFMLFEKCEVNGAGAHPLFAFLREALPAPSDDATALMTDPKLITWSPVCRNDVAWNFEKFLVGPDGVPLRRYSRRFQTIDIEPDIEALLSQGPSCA
Sequence of Nicotinamide N-methyltransferase (Homo sapiens) (P40261 whole entry, looked up): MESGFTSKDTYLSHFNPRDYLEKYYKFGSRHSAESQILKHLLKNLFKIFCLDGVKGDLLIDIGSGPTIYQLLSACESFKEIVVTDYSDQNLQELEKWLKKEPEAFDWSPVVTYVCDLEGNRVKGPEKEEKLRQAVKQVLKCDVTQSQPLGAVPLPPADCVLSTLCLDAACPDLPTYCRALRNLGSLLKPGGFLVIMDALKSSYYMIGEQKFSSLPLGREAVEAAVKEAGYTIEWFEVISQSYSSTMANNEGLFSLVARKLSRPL
Sequence of Rap guanine nucleotide exchange factor 3 (Homo sapiens) (O95398 whole entry, looked up): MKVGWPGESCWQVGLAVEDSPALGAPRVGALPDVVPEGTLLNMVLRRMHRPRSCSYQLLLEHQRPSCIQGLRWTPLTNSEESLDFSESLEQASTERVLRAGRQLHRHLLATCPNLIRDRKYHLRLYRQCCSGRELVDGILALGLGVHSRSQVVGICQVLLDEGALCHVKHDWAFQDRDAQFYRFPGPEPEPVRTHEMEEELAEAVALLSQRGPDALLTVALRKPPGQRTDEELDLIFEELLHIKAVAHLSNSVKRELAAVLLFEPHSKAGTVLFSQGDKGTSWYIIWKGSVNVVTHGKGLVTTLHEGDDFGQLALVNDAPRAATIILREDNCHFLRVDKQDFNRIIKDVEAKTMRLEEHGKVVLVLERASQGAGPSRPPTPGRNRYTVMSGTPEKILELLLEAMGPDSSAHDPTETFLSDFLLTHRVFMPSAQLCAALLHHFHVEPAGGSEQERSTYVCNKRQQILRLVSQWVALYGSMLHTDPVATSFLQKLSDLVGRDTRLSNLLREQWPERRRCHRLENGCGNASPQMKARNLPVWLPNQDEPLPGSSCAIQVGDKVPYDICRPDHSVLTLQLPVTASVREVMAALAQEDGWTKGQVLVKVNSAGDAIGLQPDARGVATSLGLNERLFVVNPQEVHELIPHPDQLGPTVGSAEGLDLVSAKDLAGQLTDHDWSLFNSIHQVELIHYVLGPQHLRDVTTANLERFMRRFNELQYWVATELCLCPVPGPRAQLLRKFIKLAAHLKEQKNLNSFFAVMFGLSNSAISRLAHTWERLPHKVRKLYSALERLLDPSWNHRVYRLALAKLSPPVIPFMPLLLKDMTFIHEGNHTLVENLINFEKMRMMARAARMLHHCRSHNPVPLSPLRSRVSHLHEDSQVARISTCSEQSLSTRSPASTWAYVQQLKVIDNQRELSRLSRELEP

Turning to `Cc1c(Cl)ccc2sc(N3CCN(C(=O)C4CC4)CC3)nc12`, the Potency result in assay [1] is “inactive”.
Take `COCCCNC(=O)CSc1c2c(nc3ccc(Cl)cc13)CCCC2`: the Potency entry in assay [1] was “inactive”.
Regarding `Cc1c(O)cccc1C(=O)NC(CSc1ccccc1)C(O)CN1CC2CCCCC2CC1C(=O)NC(C)(C)C` (centres undefined), the results for the Potency in assay [2] and in assay [3] were 23.5 µM (active) and 20.9 µM (active), respectively.
Take `Cc1ccc(/C=C/c2nc3ccccc3[nH]2)cc1`: in [1], the Potency was 6.49 µM (active).
Turning to `Oc1cccc(Nc2cc(-c3ccccc3)ncn2)c1`, the Potency in [1] is 39.8 µM (active).
For `C=CC(=O)N1CC[C@@H](Oc2nc(Nc3ccc(N4CCC(N5CCN(C)CC5)CC4)cc3)c(C(N)=O)nc2CC)C1`, the Potency in assay [1] was 4.15 µM (active); in assay [2], 0.91 µM (active); in assay [3], 1.62 µM (active); in assay [5] it was 1.69 µM (active). For the same compound, the Potency entry in assay [4] is “inactive”. In addition, the Z-AUC in assay [5] (measured here: PEO1 parental Z-AUC) was -1.18; in assay [5] (measured here: PEO4 Z-AUC), -1.49.
Take `CC[C@]12C=CCN3CC[C@@]4(c5cc([C@@]6(C(=O)OC)CC7C[C@@H](C(C)(F)F)CN(Cc8c6[nH]c6ccccc86)C7)c(OC)cc5N(C)[C@H]4[C@@](O)(C(=O)OC)[C@@H]1OC(C)=O)[C@@H]32` (some centres undefined): the Potency in assay [2] is 0.263 µM (active).
For the compound `COc1c/c(=C2\C=c3ccccc3=N2)[nH]/c1=C/c1[nH]c(C)cc1C`, the Potency in assay [1] was 35 µM (active). For the same compound, the Potency entry in assay [6] is “inactive”.
On to `COc1cccc(NC(=O)CN(CCc2ccccc2)S(=O)(=O)c2ccc(Cl)cc2)c1`, for which, in assay [1], the Potency is 8.51 µM (active).
Turning to `Cc1cc(F)ccc1S(=O)(=O)Nc1cnccc1C(=O)Nc1nc(-c2ccccc2)cs1`, the outcome in assay [7] was “inactive”. Besides, the Potency in [8] was 0.968 µM (active); in assay [1], 21.8 µM (active).
With `CCCCOc1ccc(CC/C=C2\SC(=O)N(CCN)C2=O)cc1`, in [2], the Potency is 9.2 µM (active).
As to `CSc1ccc(/C=C/c2nc3ccccc3n2S(=O)(=O)c2cccc(Cl)c2)cc1`, in [1], the Potency is 8.51 µM (active).
On to `O=C(Nc1noc2ccccc12)c1ccc(F)cc1`, for which the Potency in [1] is 39.8 µM (active).
On to `Fc1cc(Nc2nc(-c3ccncc3)nc3ccccc23)ccc1N1CCNCC1`, for which the Potency in assay [1] was 21.8 µM (active).
As to `CC(NC(=O)c1sc2ncccc2c1-n1cccc1)c1ccccc1` (centres undefined), the Potency in [1] was 28.2 µM (active). For the same compound, the Potency result in assay [9], in [10], in assay [11] and in assay [12] was “inactive” in each case.
Turning to `COc1cccc(-c2n[nH]c3c2C(c2cccc(O)c2)N(C)C3=O)c1` (centres undefined), the Potency in assay [1] was 44.7 µM (active).
Regarding `O=C(/C=C/c1ccc2ccccc2n1)c1ccncc1`, the Potency in [2] is 3.66 µM (active); in [3], 4.11 µM (active).
Take `CCCS(=O)(=O)c1nc(NC2CC2)cc(-c2ccc3c(ccn3C3CC(C)(C)NC(C)(C)C3)c2)n1`: the figures for the Potency in [2] and in [3] were 2.48 µM (active) and 2.21 µM (active), respectively. In addition, the activity in assay [13] is -4.11%; in assay [15], -12%; in [16], -6.24%. Further, in assay [14], the activity change, negative = inhibition is 1.84% [at 19.1 µM]. Moreover, the Potency entry in [6] and in assay [4] was “inactive” each time.
Consider `COc1ccc(C(=O)CSc2nc(C)cc(C)c2C(=O)Nc2ccccc2C)cc1`, for which, in [1], the Potency entry is “inactive”.
Take `O=c1cc(-c2ccccc2)oc2ccc(O)cc12`: the Potency in assay [1] was 20 µM (active); in assay [2], 18.4 µM (active).
With `C=CC(C)(/C=C/c1ccc(O)cc1)CCC=C(C)C` (centres undefined), the Potency in assay [2] is 20.6 µM (active).
Consider `CCOc1ccc(/C=C/c2nc3ccccc3n2S(=O)(=O)c2cccc(Cl)c2)cc1`, for which the Potency in assay [1] was 12 µM (active).
In the case of `O=C1Nc2ccccc2/C1=C/c1cc(O)ccc1O`, the Potency is 16.4 µM (active) in assay [2] and 18.4 µM (active) in assay [3]. Also, the activity in [13] was -4.65%; in [15], -18.3%; in assay [16] it was -2.66%. Besides, in assay [14], the activity change, negative = inhibition was -0.984%.
`COc1cc2nc(N3CCCCC3)nc(NC3CC3)c2cc1OC`: the Potency in assay [1] was 34.5 µM (active).
Regarding `S=C(Nc1ccccn1)c1ccccn1`, in assay [1], the Potency was 10.3 µM (active).
For `COc1cc2c(NC3CCN(C(C)C)CC3)nc(N3CCCN(CC4CCCCC4)CC3)nc2cc1OCCCN1CCCCC1`, in assay [1], the Potency is 43.5 µM (active).

Source of the values: PubChem BioAssay (NCATS).
